Experimental findings from PubChem BioAssay AID1578 (Sanford-Burnham Center for Chemical Genomics, 2009) are described below.

The inhibition is the change of the read-out against control, counted positive when it falls.

Values joined by “and” are separate entries in the source; they are usually repeats but may differ in a detail not shown here. Equal entries are not always repeated. Screen size: about 290,000 compounds; about 3,000 (1%) were called active. Cut-off read from the data, not from the text of the source: active = inhibition mostly above about 36% (no sharp cut-off); inactive = mostly below about 34%. This excerpt belongs to a sample that is enriched for actives.

The assay is described as follows: inhibition of NOD1-driven NF-kB reporter – cell-based, luminescence, uHTS, primary screen (AID 1578).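 Note: HEK-293T reporter cells stimulated with the NOD1 agonist gamma-tri-DAP.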 The note with it: NOD1-driven NF-kB luciferase reporter cells, at 4 µM, hits give high values. On the technique in general: A reporter such as luciferase makes a cellular process visible.
Take `CCC(=O)Nc1cc2c(C)cc(=O)oc2cc1C`: the inhibition is -1.6% (inactive).
Regarding `O=C1NN(c2ccccc2)C(=O)/C1=C\c1cccn1-c1ccc(Cl)c([N+](=O)[O-])c1`, the inhibition was 86.9% (active).
The figure for `CN(C(=S)NC(=O)/C=C/c1ccc(F)cc1)C1CCCCC1` is -22.9% (inactive).
Turning to `COc1ccc(CC(=O)OCC(=O)NCCc2ccccc2)cc1OC`, the inhibition is -25.2% (inactive).
For `C#CCNC(=O)C1=C[C@H](c2cn(C(C)=O)c3ccccc23)C[C@H](OCc2ccc(CO)cc2)O1`, the inhibition is 46.1% (active).
The figure for `COc1ccc(Br)cc1C(=O)NC(=S)Nc1ccc2[nH]c(=O)[nH]c2c1` is -35.1% (inactive).
`Cc1cccc(C=Nc2ccc3c4c(cccc24)CC3)c1O`: the inhibition is -17.9% (inactive).
`COC(=O)C(=Cc1ccccc1[N+](=O)[O-])C(=O)OC`: the inhibition is 28.4% (active).
As for `CCc1ccc(-c2csc(NC(=O)C3=NN(c4ccccc4)C(=O)CC3)n2)cc1`, the figure is 51.4% (inactive).
For `Cc1ccc(C(=O)COC(=O)c2cc(Cl)nc3ccccc23)cc1`, the inhibition was -10.7% (inactive).
Take `C=CCO/N=C/C1C(=O)CC(C)(C)CC1=O`: the inhibition was -25.9% (inactive).
Take `CCN(CC)S(=O)(=O)c1ccc(-c2ccc(S(=O)(=O)N(CC)CC)cc2)cc1`: the inhibition is 39.7% (inactive).
As to `O=C(CSc1nnc(CNC(=O)c2ccc(F)cc2)o1)NCCc1ccccc1`, the inhibition was -16% (inactive).
`Cc1cccc(NC(=S)NC(=O)c2oc3ccccc3c2C)n1`: the inhibition was -35.5% (inactive).
With `CN(Cc1c(C(=O)N(C)Cc2ccccc2)nc2ccccn12)CC1Cc2ccccc2O1` (centres undefined), the inhibition was 64.7% (active).
As to `CCN1CCCC1CNC(=O)C(=O)NC` (centres undefined), the inhibition is -17.4% (inactive).
The figure for `CCOC(=O)/C(=C\c1cccc(O)c1)c1nc2sc(C)c(C)c2c(=O)[nH]1` is 105% (active); for `CC(=O)c1ccc(S(=O)c2ccccc2)cc1` (centres undefined) it is -22.4% (inactive).
As for `O=C(CN1C(=O)/C(=C/c2ccccc2F)Sc2ccccc21)NCCCN1CCOCC1`, the inhibition is -19.9% (inactive).
On to `CC(=O)N1c2ccccc2C2(O)N=C(C)SC12` (centres undefined), for which the inhibition was 66.4% (active).
In the case of `Cc1ccc(-n2c(C)cc(C3=NNC(=NC4CC4)SC3)c2C)cc1C`, the inhibition is -21.7% (inactive).
Consider `CCn1c(=O)cc(OCC(=O)NCc2cccs2)c2ccccc21`, for which the inhibition was -18.7% (inactive).
Consider `O=C(Cc1ccccc1)NC(=S)Nc1ccc2oc(-c3ccccc3F)nc2c1`, for which the inhibition was -99.4% (inactive).
Turning to `O=CNCCc1nc2ccccc2n1CCc1ccccc1`, the inhibition was 15% (inactive).
As for `Cc1ccc([N+](=O)[O-])cc1N(CC(=O)NCC1CCCO1)S(C)(=O)=O` (centres undefined), the inhibition was 60.2% (active).
Turning to `O=Nc1c(O)n(Cc2ccccc2)c2ccccc12`, the inhibition is 9.5% (inactive).
Consider `Cc1cccnc1Nc1ncnc(N)c1[N+](=O)[O-]`, for which the inhibition is -32% (inactive).
Regarding `COC(CN(C(=O)CCl)C(C(=O)NC1CCCCC1)c1ccc(C)cc1)OC` (centres undefined), the inhibition was 68.9% (inactive).
On to `COc1ccc(C(=O)NCc2nnc(SCC(=O)N3CCCCC3)o2)cc1OC`, for which the inhibition was 8.1% (inactive).
In the case of `O=C(CSc1nnc(CNC(=O)c2cccs2)o1)Nc1ccc(Br)cc1`, the inhibition is -31.8% (inactive).
On to `COc1ccc(CC(=O)Oc2ccc(F)cc2)cc1`, for which the inhibition was -9.7% (inactive).
The figure for `O=C1ON=C(c2ccccc2)/C1=C/c1ccc(-c2ccccc2[N+](=O)[O-])o1` is 46.2% (inactive); for `CNC(=S)N/N=C/c1cc(Br)cc(Br)c1O` it is 73.9% (active).
As for `Nc1nc(-c2ccccc2)c(N=Nc2cccc3ccccc23)s1`, the figure is -6.2% (inactive).
For the molecule `Cc1ccccc1N1CCN(C2CCCN(C(=O)c3noc4c3CCCC4)C2)CC1` (centres undefined), the inhibition is 6.2% (inactive).
Consider `Cc1ccc(CS(=O)(=O)CCC(=O)NCCN2CCCC2)cc1`, for which the inhibition is -7.3% (inactive).
As for `O=C(CCN1CCCCO1)N1CCCC(N2CCN(c3ccc(F)cc3)CC2)C1` (centres undefined), the figure is -8.6% (inactive); as for `COc1ccc(-c2cc(=O)oc3cc(OCC(C)=O)ccc23)cc1`, -12.9% (inactive); as for `C(=N\Nc1nc2ccccc2[nH]1)/c1ccccn1`, 59.4% (active).
As to `CCN1CNC(=S)N(c2cccc(C)c2)C1`, the inhibition is -5.8% (inactive).
With `COc1ccccc1N(C)S(=O)(=O)c1ccc(Cl)c(C(=O)NCCCN2CCOCC2)c1`, the inhibition was -22.8% (inactive).
In the case of `CCOc1ccccc1NC(=S)N(CCCN1CCOCC1)Cc1cn(C)c2ccccc12`, the inhibition was -4.6% (inactive).
As for `Cc1[nH]n(-c2ccccc2)c(=O)c1C=NCCc1ccccc1`, the inhibition was -43.1% (inactive).
As to `CC1CN(CCOc2ccc([N+](=O)[O-])cc2)CC(C)O1` (centres undefined), the inhibition is -4.4% (inactive).
`CC(=O)Nc1ccc(S(=O)(=O)N2CCCC2C(=O)Nc2ccc3c(c2)OCCO3)cc1` (centres undefined): the inhibition is -17.3% (inactive).
Consider `CCOC(=O)N1CCN(C(=S)Nc2ccc3nc(N4CCN(CC)CC4)cc(C)c3c2)CC1`, for which the inhibition is -21% (inactive).
For the molecule `CC[n+]1ccccc1/C=C/c1ccc(N(C)C)cc1`, the inhibition was 40.5% (inactive).
As to `O=[N+]([O-])c1cccc(/C=C/c2nc[nH]c2[N+](=O)[O-])c1`, the inhibition was -10.5% (inactive).
As for `COCCn1c(C)cc(C(=O)COC(=O)c2ccccc2Br)c1C`, the figure is 67.9% (active); as for `Cc1c(CCC(=O)O)c(=O)oc2c(C)c3occ(-c4ccc(Br)cc4)c3cc12`, 27.8% (inactive).
On to `Cc1cc(C(=O)N2CCCC(CCC(=O)N3CCN(c4ccccn4)CC3)C2)c(C)o1` (centres undefined), for which the inhibition was -25.2% (inactive).
As to `CCOC(=O)N/N=C/c1cn(CCCOc2ccccc2)c2ccccc12`, the inhibition is 79.6% (active).
For the molecule `CO/N=C(/CS(=O)c1ccc(Br)cc1)c1ccc(OC)cc1` (centres undefined), the inhibition is -16% (inactive).
For `COc1ccc(NC(=O)CN2C(=O)NC(C)(c3ccccc3)C2=O)cc1Cl` (centres undefined), the inhibition is -50.5% (inactive).
Turning to `Cc1ccccc1OCc1nc2ccccc2c(=O)n1/N=C/c1cccc([N+](=O)[O-])c1`, the inhibition was 80.1% (active).
As for `CCn1c(O)c(C=Nc2ccccc2)sc1=O`, the figure is -27.2% (inactive); as for `c1ccc(COn2nnc3ccccc32)c(COn2nnc3ccccc32)c1`, -7.5% (inactive); as for `NC(=O)c1cc(-c2csc(NCCc3ccccc3)n2)ccc1O`, -52.8% (inactive).
As to `O=C(Nc1cc(-c2ccccc2)[nH]n1)c1ccc(Cl)cc1`, the inhibition was 4.7% (inactive) and -2.2% (inactive).
As to `CC(=O)N1c2ccccc2C(C)(C)C2CCC(C)CC21` (centres undefined), the inhibition was -5.9% (inactive).
For the molecule `NC(=O)c1nn(-c2ccc(Oc3ccccc3)cc2)c(=O)cc1O`, the inhibition is -23.2% (inactive).
In the case of `CCOCCn1c(=NC(=O)/C=C/c2ccccc2Cl)sc2cc(NC(C)=O)ccc21`, the inhibition is 18.1% (inactive).
As for `Cc1ccc(/C=C2\SC(=S)N(CCC(=O)NNC(=O)c3ccccc3O)C2=O)cc1`, the figure is -24.7% (inactive).
The figure for `CCOC(=O)c1c(NC(=O)CC)sc2c1CCN(Cc1ccccc1)C2` is -21.7% (inactive).
